Test results reported in PubChem BioAssay (NCATS).
Records with an inconclusive call do not appear. Activity calls are given as the source filed them. Unless noted, calls follow the shape of the dose curve; as a rule, active = well fitted curve in the direction sought with a large enough effect; inconclusive = small, poorly fitted or top-dose-only effect, or another doubt; inactive = no such curve, though single readings can be large; an effect the other way counts as inactive or inconclusive.

How the values were obtained:
[1] = qHTS to identify inhibitors of the type 1 interferon - major histocompatibility complex class I in skeletal muscle: primary screen against the NCATS Pharmaceutical Collection (AID 1347407);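 also: luminescence of HiBiT knocked into endogenous HLA-B as interferon-induced MHC class I level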
In short: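 Cells were seeded with 4 ng/ml IFN-beta, incubated 1 h, then dosed with compounds over eight 1:5 steps up to 46 uM final. After 24 h at 37 C, HiBiT lytic reagent was added and luminescence read after 10 min lysis in the dark.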

[2] = target: Protein phosphatase 1D (Homo sapiens) (UniProt O15297); experiment: RapidFire Mass Spectrometry qHTS Assay for Modulators of WT P53-Induced Phosphatase 1 (WIP1) (AID 1347424);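 also: amount of dephosphorylated VEPPL-S-QETFS peptide product formed by WIP1; series mostly up to about 63 µM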
In short: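 10 nM WIP1 + cpd, 1 h RT; + 2 uM VEPPL-pS-QETFS, 5 min RT; stop 0.5% formic acid; labelled product standard 1 uM; RapidFire MS. Buffer 50 mM Tris pH 7.5, 30 mM MgCl2, 1 mM TCEP.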

[3] = target: Protein phosphatase 1D (Homo sapiens) (UniProt O15297); experiment: Rhodamine-PBP qHTS Assay for Modulators of WT P53-Induced Phosphatase 1 (WIP1) (AID 1347425)
In short: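 5 nM WIP1 + 10 uM Rh-PBP, 50 mM Tris pH 7.5, 30 mM MgCl2, 1 mM TCEP, 0.1 mM EGTA, BSA; cpds pinned, 1 hr RT; + 10 uM phosphopeptide; fluorescence 1-min reads x 11 min; delta = f1 - f0.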

[4] = Primary qHTS for inhibitors of La Crosse Virus (LACV) - induced cell death in SH-SY5Y cells (AID 1508616);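 also: top concentration of the series differs between compounds; higher means more rescue of cells from virus-induced death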
In short: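 SH-SY5Y cells (6000/well) plated 24 h, then given compounds by pin transfer and LACV at 0.01 MOI for 6 days at 37C. Viability measured by ATPLite luminescence, normalized to infected DMSO and uninfected DMSO.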

[5] = target: Calcium and integrin-binding protein 1 (Homo sapiens) (UniProt Q99828); experiment: Primary qHTS for Identification of Calcium Integrin Binding Protein 1 (CIB1) Competitor (AID 1508620);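 also: GST tagged CIB1 binding a fluorescein labelled alphaIIb integrin peptide tracer; top concentration of the series differs between compounds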
In short: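 CIB1-GST (1 uM final) and compound incubated 15 min at room temperature before adding FITC-alphaIIb peptide tracer (100 nM final). Competition for binding read by fluorescence polarization (ex 480, em 540) after another 15 min at room temperature.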

[6] = Primary qHTS for inhibitors of SARS-S pseudo-typed particle cell entry (AID 1479145; calls by dose curve; also: nearly all actives have a fitted effect of over 45% in size; also: potency is read from the fitted curve at half-maximal effect)
[7] = Primary qHTS for Huh7 cytotoxicity: counterscreen for inhibitors of MERS-S pseudotyped particle cell entry (AID 1479147; calls by dose curve)
[8] = Primary qHTS for Vero E6 cytotoxicity: counterscreen for inhibitors of SARS-S pseudo-typed particle cell entry (AID 1479150; calls by dose curve)
[9] = Primary qHTS for inhibitors of MERS-S pseudo-typed particle cell entry (AID 1479149; calls by dose curve; also: nearly all actives have a fitted effect of over 60% in size)
[10] = Counterscreen qHTS for small molecule stabilizers of the endoplasmic reticulum resident proteome: GLuc-NoTag assay (AID 1508627); also: potency is read from the fitted curve at half-maximal effect
In short: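 Luminescence of Gaussia luciferase secreted into the medium (coelenterazine, 0.07x final, unlysed cells) was the read-out. Human SH-SY5Y neuroblastoma cells constitutively secreting untagged GLuc received compound for 19 h, then 100 nM thapsigargin for 4 h.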

[11] = Confirmatory qHTS for small molecule stabilizers of the endoplasmic reticulum resident proteome: Secreted ER Calcium Modulated Protein (SERCaMP) assay (AID 1508628); also: potency is read from the fitted curve at half-maximal effect; nearly all actives have a fitted effect of over 40% in size
In short: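 SH-SY5Y cells stably expressing GLuc-SERCaMP, treated 16 h with compound (primary 1.53, 7.67, 38.3 uM; confirmation 11 concentrations, up to 76.6 uM), then 100 nM thapsigargin for 4 h. Secreted Gaussia luciferase in medium read by coelenterazine luminescence.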

Measured: Potency

Sequence of Protein phosphatase 1D (Homo sapiens) (O15297 whole entry, looked up): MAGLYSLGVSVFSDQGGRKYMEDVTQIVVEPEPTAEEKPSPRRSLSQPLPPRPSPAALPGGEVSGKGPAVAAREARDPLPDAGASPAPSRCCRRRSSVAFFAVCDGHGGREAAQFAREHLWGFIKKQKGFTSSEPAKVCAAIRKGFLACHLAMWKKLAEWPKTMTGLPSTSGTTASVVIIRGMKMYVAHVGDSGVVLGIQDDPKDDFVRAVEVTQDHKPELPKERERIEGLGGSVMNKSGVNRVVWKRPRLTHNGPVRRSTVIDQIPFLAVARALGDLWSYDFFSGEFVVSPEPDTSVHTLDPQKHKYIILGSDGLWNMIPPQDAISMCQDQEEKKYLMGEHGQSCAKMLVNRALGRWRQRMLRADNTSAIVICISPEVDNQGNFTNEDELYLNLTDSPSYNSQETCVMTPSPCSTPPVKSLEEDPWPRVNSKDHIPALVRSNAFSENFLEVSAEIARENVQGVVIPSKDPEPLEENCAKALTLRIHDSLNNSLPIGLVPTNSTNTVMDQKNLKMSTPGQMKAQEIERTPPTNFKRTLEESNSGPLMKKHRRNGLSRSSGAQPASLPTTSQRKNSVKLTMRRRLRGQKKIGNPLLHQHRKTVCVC
Sequence of Calcium and integrin-binding protein 1 (Homo sapiens) (Q99828 whole entry, looked up): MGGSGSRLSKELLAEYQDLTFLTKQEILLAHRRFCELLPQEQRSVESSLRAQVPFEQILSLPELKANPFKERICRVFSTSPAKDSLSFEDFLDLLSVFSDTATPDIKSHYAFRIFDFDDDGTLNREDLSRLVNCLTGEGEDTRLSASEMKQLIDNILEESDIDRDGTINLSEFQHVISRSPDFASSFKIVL

C[C@H]1CNCCc2ccc(Cl)cc21
inactive: [1] | [2] | [3] | [4] | [5]

CCOC(=O)C(c1c(O)c2ccccc2oc1=O)c1c(O)c2ccccc2oc1=O
inactive: [1] | [2] | [3] | [4] | [5]

Cc1nc2ccccc2c(=O)n1-c1ccccc1Cl
inactive: [1] | [2] | [3] | [4] | [5]

CN1CCC(N(Cc2ccccc2)c2ccccc2)CC1
inactive: [1] | [2] | [3] | [4] | [5]

CN1C(=O)CN=C(c2ccccc2)c2cc(Cl)ccc21
inactive: [1] | [2] | [3] | [4] | [5]

CCO[C@H]1O[C@@H]2OC3(C)CC[C@H]4[C@H](C)CC[C@@H]([C@H]1C)[C@@]24OO3
inactive: [1] | [2] | [3] | [4] | [5]

COCC(=O)N(c1c(C)cccc1C)C(C)C(=O)OC (stereo unspecified)
inactive: [1] | [2] | [3] | [4] | [5]

Nc1ccc(Cl)cc1C(=O)c1ccccc1F
inactive: [1] | [2] | [3] | [4] | [5]

CCCOC(=O)Cc1ccc(OCC(=O)N(CC)CC)c(OC)c1
inactive: [1] | [2] | [3] | [4] | [5]

CCN1CCCC1CNC(=O)C(O)(c1ccccc1)c1ccccc1 (stereo unspecified)
inactive: [1] | [2] | [3] | [4] | [5]

Cc1ncc2n1-c1ccc(Cl)cc1C(c1ccccc1F)=NC2
inactive: [1] | [2] | [3] | [4] | [5]

CN(C)CCc1c[nH]c2ccccc12
inactive: [1] | [2] | [3] | [4] | [5]

CCN(Cc1ccc(Cl)nc1)/C(=C/[N+](=O)[O-])NC
inactive: [1] | [2] | [3] | [4] | [5]

NCc1cccnc1
inactive: [1] | [2] | [3] | [4] | [5]

COc1ccc(OC)c(CC(C)N)c1 (stereo unspecified)
inactive: [1] | [2] | [3] | [4] | [5]

ClCc1cccc(Cl)c1
inactive: [1] | [2] | [3] | [4] | [5]

C[C@]12C=CC(=O)C=C1CC[C@@H]1[C@@H]2CC[C@@]2(C)[C@H]1CC[C@]2(C)O
inactive: [1] | [2] | [3] | [4] | [5]

CCNc1nc(Cl)nc(NCC)n1
inactive: [1] | [2] | [3] | [4] | [5]

O=C(CCCCl)c1ccc(F)cc1
inactive: [1] | [2] | [3] | [4] | [5]

CNC(C)Cc1ccc2c(c1)OCO2 (stereo unspecified)
inactive: [1] | [2] | [3] | [4] | [5]

C[C@]12CC[C@H]3[C@@H](CC=C4C[C@@H](O)CC[C@@]43C)[C@@H]1CC[C@@H]2O
inactive: [1] | [2] | [3] | [4] | [5]

COc1cc(C[C@@H](C)N)c(OC)cc1C
inactive: [1] | [2] | [3] | [4] | [5]

CCC(OC(C)=O)C(CC(C)NC)(c1ccccc1)c1ccccc1 (stereo unspecified)
inactive: [1] | [2] | [3] | [4] | [5]

C1CN2CCC1CC2
inactive: [1] | [2] | [3] | [4] | [5]

COP(=S)(OC)Oc1ccc(Sc2ccc(OP(=S)(OC)OC)cc2)cc1
inactive: [1] | [2] | [3] | [4] | [5]

CNC(=O)NC(O)C(Cl)(Cl)Cl (stereo unspecified)
inactive: [1] | [2] | [3] | [4] | [5]

CCS(=O)(=O)C(C)(C)S(=O)(=O)CC
inactive: [1] | [2] | [3] | [4] | [5]

COc1cc(CC(C)N)c(OC)cc1Br (stereo unspecified)
inactive: [1] | [2] | [3] | [4] | [5]

CC#C[C@]1(O)CC[C@H]2[C@@H]3C[C@H](C)C4=CC(=O)CC[C@]4(C)[C@H]3CC[C@@]21C
active: [6] 20 µM
inactive: [2] | [3] | [7] | [8] | [4] | [5]

Oc1ccc([C@H]2CNCc3c2ccc(O)c3O)cc1O
inactive: [1] | [3] | [6] | [7] | [9] | [8] | [4]

CN1C(=O)[C@@H](NC(=O)c2cc3ccccc3[nH]2)N=C(c2ccccc2)c2ccccc21
inactive: [1] | [3] | [4] | [5]

CC[n+]1c(-c2ccccc2)c2cc(N)ccc2c2ccc(N)cc21
active: [10] 20 µM
inactive: [1] | [4]

CCOC(=O)c1cncn1C(C)c1ccccc1 (stereo unspecified)
inactive: [2] | [3] | [6] | [7] | [8] | [4] | [5]

NC1(c2ccccc2)CCCCC1
active: [11] 56.2 µM
inactive: [1] | [2] | [3] | [4] | [5] | [10]

CCC(=O)OC1(c2ccccc2)CCN(C)CC1
inactive: [1] | [2] | [3] | [4] | [5] | [10]
